Experimental data published in PubChem BioAssay (NCATS).
Values joined by “and” are separate entries in the source; they are usually repeats but may differ in a detail not shown here. Equal entries are not always repeated. Records with an inconclusive call do not appear. Active and inactive are the calls of the source. Calls come from the whole dose curve; as a rule, active = well fitted curve in the direction sought with a large enough effect; inconclusive = small, poorly fitted or top-dose-only effect, or another doubt; inactive = no such curve, though single readings can be large; an effect the other way counts as inactive or inconclusive.

What was measured:
[1] = biological target: Cellular tumor antigen p53 (Homo sapiens) (UniProt P04637); assay: Primary qHTS for small molecule compounds that upregulate eGFP-tagged delta133p53alpha (in N-terminal) cells. (AID 2060322); details: NCI-H358 eGFP-delta133p53alpha fluorescence, 24 h; activation: hits give high values;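 note: 0% = DMSO vehicle and 100% = reference activator; nearly all actives have a fitted effect of over 75% in size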
How it was run: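 NCI-H358 cells pre-induced 24 h with 10 ng/ml doxycycline to express N-terminal eGFP-delta133p53alpha, then dosed 24 h at 37C without doxycycline; fixed, Hoechst-stained, GFP intensity by laser scanning cytometry, normalized to DMSO (0%) and 57.5 uM 5-azacytidine (100%).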

[2] = biological target: Aldehyde dehydrogenase, mitochondrial (Homo sapiens) (UniProt P05091); assay: qHTS for Inhibitors of the Aldehyde Dehydrogenase Family (ALDH2) Primary screen (AID 2061308); details: ALDH2 enzyme inhibition qHTS, 1536-well; series mostly up to 56 µM;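 note: plate controls were vehicle for no effect and reference inhibitor for full effect; nearly all actives have a fitted effect of over 55% in size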
[3] = biological target: Retinaldehyde dehydrogenase 3 (Homo sapiens) (UniProt P47895); assay: qHTS for Inhibitors of the Aldehyde Dehydrogenase Family (ALDH1A3) Primary screen (AID 2061315); details: ALDH inhibition qHTS; series mostly up to 56 µM;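 note: plate controls were DMSO vehicle for no effect and reference inhibitor for full effect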

Chain of Cellular tumor antigen p53 (Homo sapiens) (P04637 whole entry, looked up): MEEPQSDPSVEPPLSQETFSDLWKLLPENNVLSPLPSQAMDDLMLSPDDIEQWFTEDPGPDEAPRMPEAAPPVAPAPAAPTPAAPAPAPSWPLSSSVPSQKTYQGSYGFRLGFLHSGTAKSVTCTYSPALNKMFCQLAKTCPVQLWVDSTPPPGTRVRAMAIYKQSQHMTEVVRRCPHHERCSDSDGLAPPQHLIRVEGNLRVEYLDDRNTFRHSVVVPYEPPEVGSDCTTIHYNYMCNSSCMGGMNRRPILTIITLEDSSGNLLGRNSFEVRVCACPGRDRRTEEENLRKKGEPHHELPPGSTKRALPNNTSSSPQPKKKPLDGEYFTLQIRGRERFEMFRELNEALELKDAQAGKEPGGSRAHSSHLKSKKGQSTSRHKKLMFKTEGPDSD

Fc1ccc(N2CCCCC2)c(NC(=S)c2ccncc2)c1
inactive: activation [1] -8.04% | Potency [2] | Potency [3]

NC(=O)[C@H](Cc1ccccc1)NC(=O)[C@H](CCCN=C(N)N)NC(=O)C12CC3CC(CC(C3)C1)C2
inactive: activation [1] -9% | activity change, negative = inhibition [2] 0.973% [at 11.2 µM] | activity change, negative = inhibition [3] -5.76% [at 11.2 µM]

CC(C)C1C(OC(=O)/C=C/c2ccccc2)CC2(C)OC2CCC2(C)OC2C1O (stereo unspecified)
inactive: activation [1] -0.763% | Potency [2] | Potency [3]

O=C(OCCOCCO)c1ccccc1Nc1cccc(C(F)(F)F)c1
inactive: activation [1] -13% and -1.67% | Potency [2] | Potency [3]

O=C(O)c1ccc(OC2OC(CO)C(O)C(O)C2O)cc1 (stereo unspecified)
inactive: activation [1] -11.6% | Potency [2] | Potency [3]

C[C@H]1CC[C@H]2[C@@H](C=C[C@@](C)(O)[C@]2(C)C(=O)CCO)C1
inactive: activation [1] -9.16% | Potency [2] | Potency [3]

C/C=C/C=C/C1=C2C(=O)C3(C)C4C(C(=O)CC(O)/C=C/C)=C(O1)C1(C)C2C2(C)OC1(O)C4(C)OC23O (stereo unspecified)
inactive: activation [1] -2.68% | Potency [2] | Potency [3]
